Results reported in ChEMBL document CHEMBL1961873, “Compounds: GSK PKIS; Assays: Nanosyn kinase panel” (2012).

Key:
[1] = biological target: Platelet-derived growth factor receptor beta (Homo sapiens) (UniProt P09619); settings: at 1 µM;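 further: each value is a mean percent inhibition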
[2] = biological target: Tyrosine-protein kinase FRK (Homo sapiens) (UniProt P42685); settings: at 0.1 µM
[3] = biological target: Tyrosine-protein kinase FRK (Homo sapiens) (UniProt P42685); settings: at 1 µM
[4] = biological target: Protein-tyrosine kinase 2-beta (Homo sapiens) (UniProt Q14289); settings: at 0.1 µM
[5] = biological target: Protein-tyrosine kinase 2-beta (Homo sapiens) (UniProt Q14289); settings: at 1 µM
[6] = biological target: Proto-oncogene tyrosine-protein kinase receptor Ret (Homo sapiens) (UniProt P07949); settings: at 0.1 µM
[7] = biological target: Proto-oncogene tyrosine-protein kinase receptor Ret (Homo sapiens) (UniProt P07949); settings: at 1 µM
[8] = test system: Proto-oncogene tyrosine-protein kinase receptor Ret (Homo sapiens), P07949 [V804L]; settings: at 0.1 µM
[9] = test system: Proto-oncogene tyrosine-protein kinase receptor Ret (Homo sapiens), P07949 [V804L]; settings: at 1 µM
[10] = test system: Proto-oncogene tyrosine-protein kinase receptor Ret (Homo sapiens), P07949 [Y791F]; settings: at 0.1 µM
[11] = test system: Proto-oncogene tyrosine-protein kinase receptor Ret (Homo sapiens), P07949 [Y791F]; settings: at 1 µM
[12] = biological target: Macrophage-stimulating protein receptor (Homo sapiens) (UniProt Q04912); settings: at 0.1 µM
[13] = biological target: Macrophage-stimulating protein receptor (Homo sapiens) (UniProt Q04912); settings: at 1 µM
[14] = biological target: Proto-oncogene tyrosine-protein kinase ROS (Homo sapiens) (UniProt P08922); settings: at 0.1 µM
[15] = biological target: Proto-oncogene tyrosine-protein kinase ROS (Homo sapiens) (UniProt P08922); settings: at 1 µM
[16] = biological target: Proto-oncogene tyrosine-protein kinase Src (Homo sapiens) (UniProt P12931); settings: at 0.1 µM
[17] = biological target: Proto-oncogene tyrosine-protein kinase Src (Homo sapiens) (UniProt P12931); settings: at 1 µM
[18] = biological target: Tyrosine-protein kinase Srms (Homo sapiens) (UniProt Q9H3Y6); settings: at 0.1 µM
[19] = biological target: Tyrosine-protein kinase Srms (Homo sapiens) (UniProt Q9H3Y6); settings: at 1 µM
[20] = biological target: Tyrosine-protein kinase SYK (Homo sapiens) (UniProt P43405); settings: at 0.1 µM;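 further: reported percentages are mean inhibition values for SYK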

Sequence of Platelet-derived growth factor receptor beta (Homo sapiens) (P09619 whole entry): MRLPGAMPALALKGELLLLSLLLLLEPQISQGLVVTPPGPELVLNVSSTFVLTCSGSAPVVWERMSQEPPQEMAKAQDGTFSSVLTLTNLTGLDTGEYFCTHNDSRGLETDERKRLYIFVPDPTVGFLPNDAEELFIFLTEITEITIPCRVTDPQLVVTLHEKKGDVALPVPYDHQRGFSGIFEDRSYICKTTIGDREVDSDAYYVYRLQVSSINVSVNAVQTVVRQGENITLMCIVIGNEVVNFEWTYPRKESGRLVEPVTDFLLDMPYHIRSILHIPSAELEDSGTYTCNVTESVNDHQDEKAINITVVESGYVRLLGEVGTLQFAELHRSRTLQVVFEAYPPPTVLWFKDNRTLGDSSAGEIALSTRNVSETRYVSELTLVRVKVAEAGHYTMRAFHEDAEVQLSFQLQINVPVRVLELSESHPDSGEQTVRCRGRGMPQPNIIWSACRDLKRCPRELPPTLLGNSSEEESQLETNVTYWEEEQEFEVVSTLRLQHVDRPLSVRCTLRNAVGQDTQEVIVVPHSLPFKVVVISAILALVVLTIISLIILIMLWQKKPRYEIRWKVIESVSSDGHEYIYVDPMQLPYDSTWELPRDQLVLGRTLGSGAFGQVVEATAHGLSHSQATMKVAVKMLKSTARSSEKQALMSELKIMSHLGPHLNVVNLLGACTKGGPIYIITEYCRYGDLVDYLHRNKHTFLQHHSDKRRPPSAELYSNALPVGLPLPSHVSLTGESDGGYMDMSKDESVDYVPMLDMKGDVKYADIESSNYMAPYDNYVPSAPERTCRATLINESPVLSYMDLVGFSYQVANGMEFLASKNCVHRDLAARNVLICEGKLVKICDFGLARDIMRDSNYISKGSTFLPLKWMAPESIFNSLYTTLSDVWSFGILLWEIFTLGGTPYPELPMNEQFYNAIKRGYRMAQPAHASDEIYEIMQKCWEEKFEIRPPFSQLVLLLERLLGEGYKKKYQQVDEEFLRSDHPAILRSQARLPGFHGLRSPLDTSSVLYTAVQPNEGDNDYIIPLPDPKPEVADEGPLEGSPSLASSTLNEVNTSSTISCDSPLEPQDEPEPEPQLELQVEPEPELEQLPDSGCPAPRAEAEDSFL
Sequence of Proto-oncogene tyrosine-protein kinase receptor Ret (Homo sapiens), P07949 [V804L] (P07949 whole entry V804L): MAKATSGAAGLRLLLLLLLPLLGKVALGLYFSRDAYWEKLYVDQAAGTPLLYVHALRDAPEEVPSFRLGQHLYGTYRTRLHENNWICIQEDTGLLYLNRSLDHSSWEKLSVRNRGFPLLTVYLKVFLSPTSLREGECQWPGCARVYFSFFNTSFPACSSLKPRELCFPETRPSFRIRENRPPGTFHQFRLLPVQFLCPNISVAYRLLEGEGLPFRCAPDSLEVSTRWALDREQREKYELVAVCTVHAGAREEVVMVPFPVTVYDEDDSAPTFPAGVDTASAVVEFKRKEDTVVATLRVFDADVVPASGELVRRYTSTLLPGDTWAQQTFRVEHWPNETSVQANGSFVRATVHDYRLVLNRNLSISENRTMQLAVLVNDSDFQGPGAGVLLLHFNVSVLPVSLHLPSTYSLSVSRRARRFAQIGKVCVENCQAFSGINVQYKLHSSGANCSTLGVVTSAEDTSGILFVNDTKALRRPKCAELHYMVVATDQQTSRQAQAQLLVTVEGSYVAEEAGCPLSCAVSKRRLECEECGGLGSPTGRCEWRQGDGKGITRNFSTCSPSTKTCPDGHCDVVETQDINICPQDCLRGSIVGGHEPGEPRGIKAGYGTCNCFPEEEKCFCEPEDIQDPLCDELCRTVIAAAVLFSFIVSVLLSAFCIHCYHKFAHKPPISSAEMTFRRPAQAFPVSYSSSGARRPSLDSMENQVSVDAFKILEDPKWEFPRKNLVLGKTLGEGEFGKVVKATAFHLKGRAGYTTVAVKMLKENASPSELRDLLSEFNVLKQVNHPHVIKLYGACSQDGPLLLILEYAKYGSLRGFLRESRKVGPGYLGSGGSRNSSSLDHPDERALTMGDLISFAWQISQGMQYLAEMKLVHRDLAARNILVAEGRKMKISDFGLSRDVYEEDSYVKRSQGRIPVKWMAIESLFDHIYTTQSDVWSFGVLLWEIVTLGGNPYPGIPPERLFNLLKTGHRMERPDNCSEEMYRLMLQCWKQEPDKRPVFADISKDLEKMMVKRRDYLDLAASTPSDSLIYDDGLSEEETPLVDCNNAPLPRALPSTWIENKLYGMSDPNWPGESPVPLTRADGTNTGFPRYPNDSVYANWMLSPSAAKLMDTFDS
Sequence of Proto-oncogene tyrosine-protein kinase receptor Ret (Homo sapiens) (P07949 whole entry): as the sequence (P07949 whole entry V804L) above, with L804V counted along it
Sequence of Protein-tyrosine kinase 2-beta (Homo sapiens) (Q14289 whole entry, looked up): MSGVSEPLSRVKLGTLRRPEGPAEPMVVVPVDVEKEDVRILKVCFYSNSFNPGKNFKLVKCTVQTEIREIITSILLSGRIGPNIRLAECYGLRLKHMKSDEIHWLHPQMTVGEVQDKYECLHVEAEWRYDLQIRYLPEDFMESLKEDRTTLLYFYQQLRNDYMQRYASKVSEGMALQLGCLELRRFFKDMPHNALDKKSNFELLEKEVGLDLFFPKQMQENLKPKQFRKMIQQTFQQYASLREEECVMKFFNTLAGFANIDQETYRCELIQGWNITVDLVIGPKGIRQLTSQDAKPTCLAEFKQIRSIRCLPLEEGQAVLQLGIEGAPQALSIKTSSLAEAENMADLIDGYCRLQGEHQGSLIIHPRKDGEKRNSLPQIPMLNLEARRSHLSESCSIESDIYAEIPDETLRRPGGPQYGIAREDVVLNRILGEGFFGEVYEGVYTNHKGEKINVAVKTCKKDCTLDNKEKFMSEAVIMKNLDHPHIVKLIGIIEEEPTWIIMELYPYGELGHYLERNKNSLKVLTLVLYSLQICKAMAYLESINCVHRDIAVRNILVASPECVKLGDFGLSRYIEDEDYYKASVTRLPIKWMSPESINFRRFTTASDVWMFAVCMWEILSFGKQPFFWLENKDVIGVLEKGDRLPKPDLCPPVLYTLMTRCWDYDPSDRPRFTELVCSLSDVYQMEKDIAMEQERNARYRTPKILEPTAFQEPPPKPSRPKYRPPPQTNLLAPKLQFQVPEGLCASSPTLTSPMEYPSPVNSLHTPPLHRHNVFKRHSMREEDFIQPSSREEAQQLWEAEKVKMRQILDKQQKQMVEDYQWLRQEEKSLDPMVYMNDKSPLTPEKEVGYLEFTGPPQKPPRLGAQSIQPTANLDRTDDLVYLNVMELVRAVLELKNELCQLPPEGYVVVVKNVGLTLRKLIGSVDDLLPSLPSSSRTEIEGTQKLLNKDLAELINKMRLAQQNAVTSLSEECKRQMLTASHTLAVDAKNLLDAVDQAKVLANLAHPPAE
Sequence of Macrophage-stimulating protein receptor (Homo sapiens) (Q04912 25-304 limits assumed): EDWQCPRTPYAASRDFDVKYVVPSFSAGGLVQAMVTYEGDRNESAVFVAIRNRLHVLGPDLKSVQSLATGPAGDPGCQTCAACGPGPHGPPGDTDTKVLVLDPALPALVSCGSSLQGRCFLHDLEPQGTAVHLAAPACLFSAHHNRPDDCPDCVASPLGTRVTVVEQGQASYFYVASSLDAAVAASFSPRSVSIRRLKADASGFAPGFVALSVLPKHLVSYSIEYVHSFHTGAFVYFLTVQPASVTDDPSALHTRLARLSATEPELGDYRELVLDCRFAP
Sequence of Macrophage-stimulating protein receptor (Homo sapiens) (Q04912 310-1400 limits assumed): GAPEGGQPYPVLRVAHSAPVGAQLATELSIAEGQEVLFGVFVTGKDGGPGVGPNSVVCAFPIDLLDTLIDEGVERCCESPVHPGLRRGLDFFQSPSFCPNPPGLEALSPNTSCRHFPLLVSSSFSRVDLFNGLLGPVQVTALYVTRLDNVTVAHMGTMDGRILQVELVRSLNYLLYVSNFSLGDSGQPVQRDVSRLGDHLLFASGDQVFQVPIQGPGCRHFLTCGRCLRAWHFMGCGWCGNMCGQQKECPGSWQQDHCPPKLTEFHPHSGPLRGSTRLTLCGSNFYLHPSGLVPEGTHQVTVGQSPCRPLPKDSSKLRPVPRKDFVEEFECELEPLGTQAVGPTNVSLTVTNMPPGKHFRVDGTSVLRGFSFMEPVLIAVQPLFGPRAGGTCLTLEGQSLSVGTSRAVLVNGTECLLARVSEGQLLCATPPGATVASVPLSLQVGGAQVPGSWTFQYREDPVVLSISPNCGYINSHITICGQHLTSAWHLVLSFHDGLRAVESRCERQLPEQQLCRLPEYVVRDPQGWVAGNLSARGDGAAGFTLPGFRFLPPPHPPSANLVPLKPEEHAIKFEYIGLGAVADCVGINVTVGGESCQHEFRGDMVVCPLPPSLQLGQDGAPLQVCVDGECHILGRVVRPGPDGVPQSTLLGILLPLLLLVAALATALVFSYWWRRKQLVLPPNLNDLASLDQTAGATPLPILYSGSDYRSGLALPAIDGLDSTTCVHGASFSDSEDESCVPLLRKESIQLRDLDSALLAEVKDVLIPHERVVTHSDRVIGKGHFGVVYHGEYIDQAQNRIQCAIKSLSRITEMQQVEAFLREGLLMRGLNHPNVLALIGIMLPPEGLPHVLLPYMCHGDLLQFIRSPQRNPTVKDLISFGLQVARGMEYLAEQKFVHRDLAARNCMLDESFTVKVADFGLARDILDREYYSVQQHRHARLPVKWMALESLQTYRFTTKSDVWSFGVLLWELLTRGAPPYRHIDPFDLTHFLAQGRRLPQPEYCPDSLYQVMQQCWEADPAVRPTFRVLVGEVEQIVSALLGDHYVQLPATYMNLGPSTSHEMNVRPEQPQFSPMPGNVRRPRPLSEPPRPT
Sequence of Proto-oncogene tyrosine-protein kinase receptor Ret (Homo sapiens), P07949 [Y791F] (P07949 whole entry Y791F): as the sequence (P07949 whole entry V804L) above, with Y791F, L804V counted along it

Structure (SMILES)	inhibition [1]	inhibition [2]	inhibition [3]	inhibition [4]	inhibition [5]	inhibition [6]	inhibition [7]	inhibition [8]	inhibition [9]	inhibition [10]	inhibition [11]	inhibition [12]	inhibition [13]	inhibition [14]	inhibition [15]	inhibition [16]	inhibition [17]	inhibition [18]	inhibition [19]	inhibition [20]
NC(=O)c1ccc(Oc2nccc(-c3c(-c4ccc(F)cc4)ncn3C3CCNCC3)n2)cc1	6.41%	2.8%	4.67%	-0.03%	10.9%	1.55%	2.99%	2.2%	5.79%	3.11%	3.63%	4.31%	6.11%	9.43%	7.5%	13%	13.6%	-3.65%	-3.42%	-0.16%
c1ccc(-c2n[nH]cc2-c2ccnc(-c3ccc(OCCN4CCOCC4)cc3)c2)nc1	52.2%	2.08%	0.63%	-9.86%	0.28%	8.77%	11.1%	6.56%	4.32%	10%	12.9%	-5.76%	3.22%	7.93%	11.1%	1.88%	4.39%	4.69%	3.57%	11.6%
NS(=O)(=O)c1ccc(Nc2cc(-c3ccc(O)c(F)c3)n[nH]2)cc1	53.4%	-1.68%	0.93%	-2.28%	-1.9%	11.3%	55%	10.6%	47.6%	14.1%	55.5%	-1.82%	10.5%	0.96%	3.04%	-0.44%	8.59%	-1.1%	1.72%	3.87%
CN(C)c1ccc2c(c1)/C(=C/Nc1ccc(S(N)(=O)=O)cc1)C(=O)N2	71.3%	1.57%	2.09%	8.05%	31.7%	20.2%	51.5%	12.5%	51.1%	11.2%	47%	-0.09%	7.23%	4.66%	8.86%	-4.52%	27.4%	1.2%	3.48%	
Fc1ccc(-c2nc3n(c2-c2ccncc2)CCS3)cc1	8.35%	1.92%	3.19%	9.18%	6.63%	4.05%	8.81%	9.59%	12.6%	5.15%	9.79%	-2.87%	6.64%	7.49%	6.54%	3.03%	8.62%	-2.19%	-4.01%	-6.2%
O=C(Nc1n[nH]c2cc(-c3cc(F)ccc3F)ccc12)C1CC1	14.1%	2.44%	0.71%	9.57%	10.3%	6.14%	10.3%	3.33%	2.9%	7.68%	11.5%	4.71%	1.65%	5.51%	5.37%	-1.08%	8.62%	-0.64%	-2.57%	-7.24%
CN(C)CCCNc1nccc(-c2c(-c3ccc(F)cc3)nn3cc(C(F)(F)F)ccc23)n1	14.1%	-0.09%	1.37%	-1.38%	1.42%	7.28%	10.8%	8.31%	21.7%	10.9%	13.2%	3.96%	5.64%	3.75%	7.77%	16.6%	9.03%	0.42%	0.14%	-3.32%
COC(=O)Nc1nc2ccc(Sc3ccc(NC(=O)Nc4cc(C(F)(F)F)ccc4F)cc3)cc2[nH]1	16.5%	0.1%	0.7%	2.56%	0.15%	24.7%	74.1%	9.72%	58%	23%	73.9%	-5.81%	-0.55%	-2.6%	0.19%	17.4%	12.5%	1.2%	-0.15%	0.25%
Fc1ccc(-c2ncn(CCCN3CCOCC3)c2-c2ccncc2)cc1	6.02%	0.05%	-1.57%	0.29%	-0.89%	0.8%	2.72%	-0.64%	0.11%	2.85%	7.08%	-2.7%	0.97%	2.12%	4.63%	3.31%	1.01%	-3.46%	-3.16%	2.97%
O=C1NC(=O)C(c2cccc(Cl)c2)=C1Nc1ccc(Cl)c(C(=O)O)c1	8.9%	-0.46%	2.48%	7.05%	6.6%	7.27%	3.52%	5.17%	7.71%	3.26%	13.8%	5.57%	1.47%	2%	0.59%	8.46%	8.07%	0.43%	0.54%	1.85%
COc1cccc(-n2cnc3c(N/N=C/c4ccncc4)ncnc32)c1	49.9%	-0.1%	0.9%	-4.12%	10.5%	3.89%	13.9%	-0.06%	12.5%	2.51%	32.8%	0.89%	0.14%	-1.03%	4.38%	12.5%	50.4%	2.47%	6.19%	1.9%
CCN(CC)Cc1ccc(Nc2nccc(-c3cnn4ncccc34)n2)cc1	71.8%	2.63%	3.76%	24.8%	81.3%	4.61%	12.8%	2.46%	16.3%	5.39%	18.2%	4.89%	22.4%	34.5%	70.5%	10.3%	38.2%	-1.32%	0.74%	1.59%
CNC(=O)c1cncc(/C=C/c2c(C)cccc2C)c1	26.2%	1.71%	17.3%	-2.5%	-2.35%	4.57%	7.32%	-0.1%	6.46%	1.16%	17.6%	1.75%	0.77%	-2.1%	1.85%	17.5%	59%	2.41%	9.33%	0.05%
